# Laboratory results as given in PubChem BioAssay.
# Active and inactive are the calls of the source. Unless noted, no rule for the calls is given here.
# How the values were obtained:
# [1] = A549 cell viability effects, profiling panel, calcein-AM fluorescence, 48 h, basal (AID 1162); settings: higher = more signal; also: test concentration not given here
# [2] = adipocyte viability effects, profiling panel, cell-based, 3T3-L1 adipocytes, calcein-AM fluorescence, 48 h, basal (AID 1163); settings: 3T3-L1 adipocytes viability, higher = more signal; also: test concentration not given here
# [3] = HepG2 cell viability effects, profiling panel, calcein-AM fluorescence, 48 h, basal (AID 1164); settings: higher = more signal; also: test concentration not given here
# [4] = MM1S cell viability effects, profiling panel, calcein-AM fluorescence, 48 h, basal (AID 1165); settings: higher = more signal;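 also: viability of MM1S multiple myeloma cells under basal unstimulated conditions; test concentration not given here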
# [5] = basal RPMI8226 viability, no added stimulus, profiling panel, cell-based, calcein-AM fluorescence, 48 h, PK04 Diversity Set (AID 1166); settings: RPMI8226 myeloma viability, higher = more signal;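 also: cells grown under basal conditions without added stimulus; test concentration not given here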
# [6] = basal HepG2 mitochondrial membrane potential changes, profiling panel, cell-based, JC-1 fluorescence, 24 h, 100 nL compound (AID 1167); settings: higher = more signal; also: test concentration not given here
# [7] = basal 3T3-L1 adipocyte mitochondrial potential changes, profiling panel, cell-based, JC-1 fluorescence, 3T3-L1 adipocytes, 24 h, 100 nL compound (AID 1168); settings: JC-1 mitochondrial fluorescence, higher = more signal, called active from +8 up or from −8 down; also: test concentration not given here
# [8] = basal RPMI8226 mitochondrial membrane potential changes, profiling panel, cell-based, JC-1 fluorescence, 24 h, 100 nL compound (AID 1169); settings: RPMI8226 myeloma, JC-1 mitochondrial potential fluorescence, higher = more signal; also: test concentration not given here
# [9] = basal MM1S mitochondrial membrane potential changes, profiling panel, cell-based, JC-1 fluorescence, 24 h, 100 nL compound (AID 1170); settings: higher = more signal; also: test concentration not given here
# [10] = A549 lung cancer cell viability effects, profiling panel, resazurin fluorescence, 24 h, PK04 Diversity Set (AID 1171); settings: higher = more signal, called active from +8 up or from −8 down; also: test concentration not given here
# [11] = HepG2 liver cancer cell viability effects, profiling panel, resazurin fluorescence, 24 h, PK04 Diversity Set (AID 1172); settings: higher = more signal; also: test concentration not given here
# [12] = basal S. cerevisiae growth modulation, no modifier, primary screen, OD600, strain BY4716, 24 h, basal condition (AID 1173); settings: OD600, 24 h, higher = more signal, called active from +8 up or from −8 down
# [13] = MM1S myeloma cell viability, profiling panel, resazurin fluorescence, basal, 24 h, PK04 Diversity Set (AID 1174); settings: higher = more signal, called active from +8 up or from −8 down;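 also: MM1S multiple myeloma cell line; test concentration not given here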
# [14] = target: Dihydroorotate dehydrogenase (quinone), mitochondrial (Plasmodium falciparum (isolate 3D7)) (UniProt Q08210); assay: PfDHODH enzyme inhibitors, primary screen, biochemical, C-terminal His tag, absorbance 600 nm (AID 1175); settings: DCIP absorbance 600 nm, higher = more signal, called active from +8 up or from −8 down;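 also: recombinant parasite enzyme with a five histidine tag at its C terminus; test concentration not given here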
# [15] = P. aeruginosa biofilm formation inhibitors, primary screen, strain PAO1, LB-PBS medium, absorbance 600 nm (AID 1176); also: test concentration not given here; settings: P. aeruginosa PAO1 growth/biofilm, A600, 12 h; higher = more signal
# [16] = S. cerevisiae RM11-1a growth modifiers, primary screen, strain RM11-1a, OD600, basal, 24 h (AID 1177); settings: OD600, 24 h, higher = more signal, called active from +8 up or from −8 down;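 also: cultures grown under basal conditions with no added stressor; test concentration not given here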
# [17] = E. coli acrAB mutant growth effects, primary screen, E. coli filamentation inducers, strain DRC39, OD650, 24 h (AID 1178); settings: higher = more signal, called active from +8 up or from −8 down;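 also: growth measured as culture turbidity by optical density at 650 nm; test concentration not given here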
# [18] = E. coli acrAB mutant growth effects, primary screen, E. coli filamentation inducers, strain DRC39, OD650, 48 h (AID 1179);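 also: screen aims at cell division blockers that make cells filament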; settings: E. coli DRC39 delta-acrAB growth, higher = more signal, called active from +8 up or from −8 down
# [19] = RPMI8226 myeloma cell viability, profiling panel, resazurin fluorescence, basal, 24 h, PK04 Diversity Set (AID 1180); settings: higher = more signal;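 also: RPMI8826 multiple myeloma cell line at 5000 cells per well; test concentration not given here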
# [20] = target: E3 ubiquitin-protein ligase XIAP (Homo sapiens) (UniProt P98170); assay: XIAP binders, primary screen, biophysical, small-molecule microarray, fluorescence 635 nm (AID 1181); settings: small-molecule microarray binding, higher = more signal;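 also: score merges 667 nm emission and signal to noise over triplicate slides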
# Sequence of E3 ubiquitin-protein ligase XIAP (Homo sapiens) (P98170 whole entry, looked up): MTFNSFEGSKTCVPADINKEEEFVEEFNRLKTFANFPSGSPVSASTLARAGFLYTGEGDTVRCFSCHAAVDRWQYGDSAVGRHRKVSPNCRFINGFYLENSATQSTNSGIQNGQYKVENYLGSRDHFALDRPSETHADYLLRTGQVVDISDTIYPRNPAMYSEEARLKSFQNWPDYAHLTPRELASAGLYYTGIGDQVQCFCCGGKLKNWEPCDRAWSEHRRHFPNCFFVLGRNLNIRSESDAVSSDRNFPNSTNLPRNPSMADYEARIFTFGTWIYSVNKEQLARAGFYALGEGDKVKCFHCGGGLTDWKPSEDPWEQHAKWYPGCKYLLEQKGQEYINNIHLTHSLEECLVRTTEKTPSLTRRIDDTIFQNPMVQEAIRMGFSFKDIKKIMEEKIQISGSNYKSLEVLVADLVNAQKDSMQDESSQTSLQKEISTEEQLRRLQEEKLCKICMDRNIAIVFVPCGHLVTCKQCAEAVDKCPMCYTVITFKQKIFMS
# Sequence of Dihydroorotate dehydrogenase (quinone), mitochondrial (Plasmodium falciparum (isolate 3D7)) (Q08210 whole entry, looked up): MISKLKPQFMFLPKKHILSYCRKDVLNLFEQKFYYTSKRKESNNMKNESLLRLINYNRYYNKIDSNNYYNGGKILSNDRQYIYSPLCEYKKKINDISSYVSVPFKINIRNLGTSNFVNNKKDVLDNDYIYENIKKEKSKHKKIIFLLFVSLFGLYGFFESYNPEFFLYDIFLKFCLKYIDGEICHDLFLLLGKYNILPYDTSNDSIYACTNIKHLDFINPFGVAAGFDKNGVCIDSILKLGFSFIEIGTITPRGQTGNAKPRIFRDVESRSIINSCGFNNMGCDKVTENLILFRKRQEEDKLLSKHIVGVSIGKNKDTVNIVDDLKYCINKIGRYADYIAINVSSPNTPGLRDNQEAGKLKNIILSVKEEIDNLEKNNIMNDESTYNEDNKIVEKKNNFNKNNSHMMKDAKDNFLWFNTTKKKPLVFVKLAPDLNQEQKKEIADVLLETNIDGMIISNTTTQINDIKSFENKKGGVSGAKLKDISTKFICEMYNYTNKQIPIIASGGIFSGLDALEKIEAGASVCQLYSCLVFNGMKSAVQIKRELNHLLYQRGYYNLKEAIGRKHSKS
Compound,z-score [1],z-score [2],z-score [3],z-score [4],z-score [5],z-score [6],z-score [7],z-score [8],z-score [9],z-score [10],z-score [11],z-score [12],z-score [13],composite z-score [14],z-score [15],z-score [16],z-score [17],z-score [18],z-score [19],composite z-score [20]
CCN1C(=O)[C@H]2[C@H]3[C@H](O)[C@H](O)CC(=O)[C@H]3CC[C@H]2C1=O,0.0697,0.015,-0.0937,0.14,-1.17,-0.531,-0.386 (inactive),-0.0768,0.816,0.26 (inactive),-0.195,-0.286 (inactive),-0.242 (inactive),-0.794 (inactive),-0.543 (inactive),-0.896 (inactive),-0.519 (inactive),-0.177 (inactive),-0.0216,-0.0476
C[C@H]1CC[C@H]2C(=O)OC(CO)CN2[C@@H]1c1ccc(Br)cc1 (stereo not given in full),0.228,0.764,-0.592,-2.22,0.0966,0.292,-0.18 (inactive),0.859,0.23,0.746 (inactive),0.228,-1.23 (inactive),-0.0363 (inactive),-0.0747 (inactive),0.967 (inactive),-0.373 (inactive),-0.472 (inactive),-0.304 (inactive),0.979,0.213
CC(C)=CCCC(C)=CCON=C1C[C@@H](O)[C@@H](O)[C@@H]2[C@@H]3C(=O)N(Cc4ccccc4)C(=O)[C@@H]3CC[C@H]12,-0.424,0.753,-0.908,-0.13,-1.41,1.66,-0.468 (inactive),0.394,-0.0142,0.539 (inactive),1.17,-2.99 (inactive),1.14 (inactive),-0.88 (inactive),0.507 (inactive),-1.28 (inactive),-0.366 (inactive),0.167 (inactive),0.369,-0.177
COc1cccc([C@H]2Oc3ccc(OC)cc3C(=NO[C@H](C)c3cn([C@H](CO)Cc4ccccc4)nn3)[C@@H]2O)c1,-0.16,0.131,-0.489,-0.0922,-0.719,-1.81,-3.16 (inactive),-0.0494,-0.252,0.286 (inactive),-0.26,0.723 (inactive),-0.328 (inactive),-0.755 (inactive),0.417 (inactive),-1.11 (inactive),0.753 (inactive),0.571 (inactive),0.249,-0.278
CC(C)=CCCC(C)=CCON=C1C[C@@H](O)[C@@H](O)[C@@H]2[C@@H]3C(=O)N(C(C)(C)C)C(=O)[C@@H]3CC[C@@H]12,0.0392,0.523,0.121,-1.09,-0.562,-0.279,-0.365 (inactive),-0.231,0.947,-1.03 (inactive),-0.976,-0.0139 (inactive),0.408 (inactive),0.661 (inactive),1.23 (inactive),-0.0348 (inactive),-0.106 (inactive),-1.26 (inactive),-0.11,-0.172
CCOC(=O)[C@H](CC(C)C)NC(=O)CCC1CC(OC(=O)NCc2cccc3ccccc23)CC2(CCCC(COC(=O)NCCOc3ccccc3)O2)O1 (stereo not given in full),2.15,0.519,0.335,-1.32,-0.273,1,0.661 (inactive),-0.763,-0.985,1.33 (inactive),0.329,-0.895 (inactive),0.572 (inactive),-0.785 (inactive),-0.127 (inactive),-0.879 (inactive),0.0446 (inactive),0.253 (inactive),1.57,-0.142
COC(=O)[C@@H]1CC[C@H](C)[C@@H](c2ccc(C)cc2)N1C(=O)c1ccc(C=NO[C@@H](C)c2cn([C@H](CO)Cc3ccccc3)nn2)cc1,0.724,-0.412,-0.759,-1.41,-1.92,-0.86,0.0596 (inactive),-0.946,-0.901,-0.392 (inactive),-1.27,-0.476 (inactive),-1.93 (inactive),-1.41 (inactive),0.171 (inactive),1.35 (inactive),0.836 (inactive),0.161 (inactive),-1.16,-0.102
COC(=O)CC=C[C@@H](C)[C@@H](C=NO[C@@H]1O[C@H](COC(C)=O)[C@@H](OC(C)=O)[C@H](OC(C)=O)[C@H]1OC(C)=O)NS(=O)(=O)c1ccc(C)cc1,-0.4,-0.387,-0.416,0.27,-1.81,-0.365,-1.39 (inactive),-0.736,0.049,-0.251 (inactive),0.22,0.653 (inactive),-1.04 (inactive),-0.069 (inactive),0.298 (inactive),-0.186 (inactive),-1.8 (inactive),-0.57 (inactive),-0.437,-0.177
CO[C@H]1COC(=O)CC=C[C@@H](C)[C@H](NS(=O)(=O)c2ccc(C)cc2)COC(=O)CCC[C@@H]1C,0.379,1.15,-0.179,0.339,0.229,-0.3,-0.134 (inactive),0.112,-0.58,0.478 (inactive),0.703,-0.99 (inactive),1.01 (inactive),-0.242 (inactive),-0.361 (inactive),-0.5 (inactive),0.0468 (inactive),0.0191 (inactive),0.545,0.0797
CON=C1[C@H]2CCn3c(=O)n(-c4ccccc4)c(=O)n3[C@H]2[C@H](O)[C@@H]2O[C@H]12,0.828,0.384,0.739,-0.211,0.483,-1.17,1.86 (inactive),0.391,0.68,-0.378 (inactive),0.348,-1.45 (inactive),0.333 (inactive),-0.984 (inactive),0.335 (inactive),-2.21 (inactive),0.0966 (inactive),-1.03 (inactive),0.116,0.0159
CCOC(=O)[C@H](Cc1ccccc1)NC(=O)CCC1CC(OC(=O)NCc2cccc3ccccc23)CC2(CCCC(COC(=O)NCC(c3ccccc3)c3ccccc3)O2)O1 (stereo not given in full),1.15,-0.0155,-0.808,-3.22,0.632,0.353,-0.151 (inactive),-0.107,-0.886,1.36 (inactive),0.812,-0.38 (inactive),0.923 (inactive),-0.305 (inactive),-0.163 (inactive),-0.714 (inactive),-0.371 (inactive),-0.661 (inactive),1.27,0.0655
CON=C(C)CCC(=O)OC[C@H]1O[C@H](c2ccccc2)C=C[C@@H]1Oc1ccc(OC)cc1,-0.208,-0.119,-0.646,-1.32,-0.0394,-1.05,0.0208 (inactive),0.00696,-0.0885,0.525 (inactive),0.0444,0.831 (inactive),0.289 (inactive),-0.0389 (inactive),0.0981 (inactive),1.44 (inactive),0.732 (inactive),-1.76 (inactive),0.268,0.0619
COc1cc(O)c(C(=O)C=Cc2ccc3c(c2)OCO3)c(OC)c1,-0.553,0.154,-0.932,-1.62,-1.36,-0.591,-0.646 (inactive),-0.23,-0.533,0.0731 (inactive),0.0215,1.12 (inactive),-0.307 (inactive),1.06 (inactive),1.2 (inactive),2.31 (inactive),-0.45 (inactive),-1.04 (inactive),-0.144,0.215
CCOC(=O)NN=C1C[C@@H](O)[C@@H](O)[C@@H]2[C@@H]3C(=O)N([C@@H](C)c4ccccc4)C(=O)[C@@H]3CC[C@@H]12,0.0669,-1.33,-0.624,0.372,-0.112,-0.369,-0.878 (inactive),-0.92,-0.834,0.4 (inactive),0.13,-0.608 (inactive),-0.371 (inactive),-0.0776 (inactive),-0.72 (inactive),-0.645 (inactive),-0.654 (inactive),-0.23 (inactive),-0.436,-0.202
CC(=O)OC[C@H]1O[C@H](C#Cc2ccccc2)C=C[C@@H]1OC(C)=O,-0.188,0.0552,-0.136,-3.51,-3.71,-1.65,0.458 (inactive),-1.04,-2.48,-0.713 (inactive),-0.153,-2.26 (inactive),-5.37 (inactive),-0.0765 (inactive),-0.339 (inactive),-0.14 (inactive),0.731 (inactive),0.414 (inactive),-2.61,-0.13
COc1ccc(O[C@H]2C=C[C@@H](c3ccccc3)O[C@@H]2CON=C2[C@H]3CCn4c(=O)n(-c5ccccc5)c(=O)n4[C@H]3[C@H](O)[C@@H]3O[C@H]23)cc1,0.455,-0.669,-0.0924,-2.98,-1.37,-0.0967,0.112 (inactive),-0.921,-0.429,-1.55 (inactive),-1.63,0.422 (inactive),-2.53 (inactive),-0.268 (inactive),-0.0417 (inactive),0.0056 (inactive),0.694 (inactive),0.731 (inactive),-1.92,-0.403
